Data on 96 compounds can be found in PubChem BioAssay AID2599 (Sanford-Burnham Center for Chemical Genomics, 2010).

In all, about 330,000 compounds went through this assay and about 5,800 (1.8%) were called active. The full list was thinned out, with actives kept by preference. Unmarked numbers belong to inactive results.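 How the source made its calls: active means inhibition above about 50% at the single tested dose (limit read from the data); inactive means the rest.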

Sequence of Sentrin-specific protease 6 (Homo sapiens) (Q9GZR1 628-1112 limits assumed): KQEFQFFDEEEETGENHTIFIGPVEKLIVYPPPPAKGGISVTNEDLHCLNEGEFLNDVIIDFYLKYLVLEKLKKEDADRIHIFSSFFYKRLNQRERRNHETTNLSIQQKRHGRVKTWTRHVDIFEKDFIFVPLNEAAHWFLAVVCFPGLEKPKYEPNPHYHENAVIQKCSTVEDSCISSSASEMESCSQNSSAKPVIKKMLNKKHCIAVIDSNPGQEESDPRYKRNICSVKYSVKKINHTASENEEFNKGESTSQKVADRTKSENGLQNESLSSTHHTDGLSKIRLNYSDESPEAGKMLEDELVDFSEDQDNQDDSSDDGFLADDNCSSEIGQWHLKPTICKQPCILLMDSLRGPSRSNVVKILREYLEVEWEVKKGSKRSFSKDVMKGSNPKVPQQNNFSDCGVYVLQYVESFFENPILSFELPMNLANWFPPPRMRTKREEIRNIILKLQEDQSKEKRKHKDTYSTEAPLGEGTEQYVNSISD

The assay has as its target Sentrin-specific protease 6 (Homo sapiens) (UniProt Q9GZR1). The assay can be described thus: inhibition of human SENP6 catalytic domain – biochemical, luminescence, uHTS, primary screen (AID 2599).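 Further: plate controls were DMSO wells with enzyme for no effect and DMSO wells lacking enzyme for full effect.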 The conditions noted are these: Recombinant SENP6 catalytic domain, aminoluciferin luminescence; at 10 µM; stronger effect = higher value.
The inhibition is the drop in the measured response relative to a control, in per cent. With `CCn1c(=S)sc2c(=O)n(CC(=O)Nc3cccc(Br)c3)c(C)nc21`, the inhibition was 3.55%.
The same measure for `C[C@@H]1CN([C@@H](C)CO)C(=O)c2cc(NC(=O)C3CC3)ccc2O[C@H]1CN(C)C`: 1.75%; for `O=C(Nc1ccccc1Cc1ccccc1)c1ccc2c(c1)SC1=NS(=O)(=O)CCN12`: -1.13%.
To `CCOC(=O)C(C)n1nc(-c2ccccc2)c2ccccc2c1=O` (stereo unspecified) belongs 16.8%.
To `COc1ccc(C(=O)Nc2ccccc2C(=O)N/N=C/c2ccc(O)c(OC)c2)cc1` belongs 98.7% (active).
Regarding `c1ccc(-n2nc3ccccc3n2)cc1`, the inhibition is -28.4%.
For the compound `CS(=O)(=O)N(CC(=O)NC1CCCC1)Cc1ccc(F)cc1`, the inhibition was -6.07%.
The same measure for `COc1cc(OC)c(NC(=O)C2CCCN2C(=O)OCc2ccccc2)cc1Cl` (stereo unspecified): -8.31%.
In the case of `COc1ccccc1CN(C)C(=O)c1cc2ccccc2o1`, the inhibition was -15.1%.
Consider `O=[N+]([O-])c1ccc2c(c1)Nc1nc3ccccc3nc1N2`, for which the inhibition was -19%.
In the case of `CCCCN1C(N)=NC[C@@H]1CC1CCCCC1`, the inhibition was -9.84%.
To `Cc1ccc(S(=O)(=O)Nc2nc3ccccc3nc2N2CCc3ccccc3C2)cc1` belongs 72.3% (active).
`CSCCC(Nc1ccc(S(=O)(=O)N2CCOCC2)cc1[N+](=O)[O-])C(=O)OCC(=O)N(C(C)C)C(C)C` (stereo unspecified): the inhibition was -3.58%.
On to `CCOC(=O)CSc1nnc(-c2ccc([N+](=O)[O-])cc2)o1`, for which the inhibition was 2.93%.
Take `C=C(C)CSc1nc(N)c2c3c(sc2n1)CCC3`: the inhibition was 1.28%.
Take `COC(=O)c1ccccc1NC(=O)C1CCN(S(=O)(=O)c2cc(OC)ccc2OC)CC1`: the inhibition is -0.874%.
To `COc1ccccc1NC(=O)CCSc1nnc(-c2ccc(O)cc2)o1` belongs -8.69%; to `O=C1C2C3C=CC(C3)C2C(=O)N1c1ccc(-c2nc3ccccc3c(=O)o2)cc1` (stereo unspecified), -7.9%.
The same measure for `Cc1cccc(OC(=O)c2sc3ncn(C)c(=O)c3c2C)c1`: 52.6% (active); for `COc1cccc(-n2c(=S)[nH]c3c(oc4ccccc43)c2=O)c1`: -5.17%; for `O=C(COC(=O)c1ccncc1)c1ccccc1`: -26.7%.
As to `O=[N+]([O-])c1c(NCCO)cc(Sc2nc3ccccc3s2)c2nonc12`, the inhibition is 79.3% (active).
The same measure for `Cc1cccc(NC(=O)CSc2nnc(CCCCCNC(=O)OC(C)(C)C)o2)c1C`: 12.1%; for `COCc1nnc(NC(=O)c2ccc3c(c2)OCO3)s1`: 13.6%.
On to `CCNc1nc(SCCOc2ccccc2)nc(N(C)C)n1`, for which the inhibition is -7.75%.
Regarding `CC(=O)Oc1ccc2c(c1)C(=O)c1ccccc1C2=O`, the inhibition was 55% (active).
With `CN(C)S(=O)(=O)c1ccc(N2CCCC2)c(C(=O)Nc2cccc(F)c2)c1`, the inhibition is -13.9%.
The same measure for `CN1CCN(C(=O)/C(=C\c2cccs2)NC(=O)c2cccs2)CC1`: -14.6%; for `COc1ccccc1NC(=O)C(C)OC(=O)c1ccc(-n2cnnn2)cc1` (stereo unspecified): -16.5%; for `CCOc1ccc(C(=O)Nc2cccc(SC)c2)cc1`: 91.4% (active).
To `CC(C)CCNC(=O)Cn1c(=O)oc2cc(S(=O)(=O)N3CC(C)CC(C)C3)ccc21` (stereo unspecified) belongs 2.44%; to `Cc1ccc(C(=O)O/N=C(\N)c2ccccn2)cc1Cl`, 94.1% (active); to `CCn1c(SCC(=O)Nc2ccc(Br)cc2)nc2sc3c(c2c1=O)CCN(C)C3`, 12.7%.
The same measure for `Cn1c(=O)c(=O)n(C)c2cc(S(=O)(=O)NCCN3CCN(c4ccccc4F)CC3)ccc21`: -19.5%.
On to `Brc1ccccc1C1N=C(c2ccccc2)NO1` (stereo unspecified), for which the inhibition was 38.9%.
In the case of `Cc1cc2c(=O)n(C)c(SCC(=O)c3cc4ccccc4o3)nc2s1`, the inhibition is 15.6%.
The same measure for `CCC(CO)Oc1cc(NC(=O)c2cccc3ccccc23)c2ncn(C(C)C)c2c1` (stereo unspecified): -4.87%; for `Oc1ccc(Br)cc1/C=N/Nc1ccccn1`: 14.9%; for `Cc1c(C(=O)Nc2ccccn2)oc2ccc(Br)cc12`: 56.3% (active).
To `CN(C(=O)CSc1nncc2ccccc12)C1CCCCC1` belongs -34.7%.
Take `COC(=O)C1=C(C)N(C)C(=S)NC1c1cc(OC)ccc1OC` (stereo unspecified): the inhibition was 6.54%.
`CCOc1ccccc1NC(=O)Cn1nnc(C(=O)NCc2cccs2)c1N`: the inhibition is 10.8%.
To `COc1ccccc1CC(=O)Nc1ccc(F)cc1F` belongs -5.72%.
To `O=C(O)CC/C(=C\c1cc2c(cc1Br)OCO2)c1nc2ccccc2s1` belongs -4.31%; to `Cc1cccc(NC(=O)CSCC(=O)Nc2nnc(C3CC3)s2)c1`, -3.73%.
The same measure for `COc1cccc(Nc2nc(N)c([N+](=O)[O-])c(NCc3ccco3)n2)c1`: -15.6%.
With `O=C(Nc1ccc(-c2csc(Nc3cccc(C(F)(F)F)c3)n2)cc1)c1cccc(C(F)(F)F)c1`, the inhibition was -9.78%.
The same measure for `O=C(COC(=O)c1ccc(F)cc1)Nc1ccc2c(c1)OCO2`: -6.02%; for `Oc1cccc2ccc(/C=C/c3ccc(Br)s3)nc12`: 64.4% (active).
To `CC1CCCC(C)N1C(=O)COC(=O)COc1ccccc1C#N` (stereo unspecified) belongs -21.9%; to `Cc1[nH]n(C(N)=S)c(=O)c1N=Nc1ccc(Cl)cc1Cl`, 96.1% (active).
The same measure for `O=C(Nc1ccc(N2CCOCC2)cc1)c1cccc(S(=O)(=O)N2CCOCC2)c1`: -0.135%.
Regarding `CCN1C(=O)c2cccc3c(N)ccc1c23`, the inhibition is 80.3% (active).
`Brc1ccc(-c2noc(-c3ccccc3)n2)o1`: the inhibition was -29.7%.
To `O=C(NN=Cc1ccc(N2CCOCC2)cc1)c1cc2ccccc2cc1O` belongs -12.9%; to `CC(=O)Nc1ccccc1NC(=O)c1cc(C)cc(C)c1`, 3.76%; to `O=C(CC1C(=O)NCCN1Cc1ccc(-c2ccccc2)cc1)NCc1ccncc1` (stereo unspecified), -5.88%.
For the compound `CC(Sc1nnc(COc2ccccc2)n1-c1ccccc1)C(=O)O` (stereo unspecified), the inhibition is -16.5%.
As to `CCCOc1ccc(N2C(=O)CC(N(CCc3ccc(S(N)(=O)=O)cc3)C(C)=O)C2=O)cc1` (stereo unspecified), the inhibition is -12.7%.
The same measure for `COc1ccccc1-c1nnc(-c2ccc(F)cc2)o1`: 40.7%; for `C/C(=N\NC(=O)CNc1cccc2ccccc12)c1ccc(Br)s1`: 77.3% (active).
The same measure for `CCc1noc(C)c1C(=O)Nc1nc(-c2ccccc2)cs1`: -13.3%; for `Cc1cc(NC(=O)OC(C)C)ccc1-c1ccc(NC(=O)OC(C)C)cc1C`: -24.2%; for `O=C(Nc1ccc(-c2ccc3nncn3n2)cc1)C1CCCCC1`: -18.8%.
For `O=C(Nc1ccccc1C(=O)O)c1cc(S(=O)(=O)N2CCCCC2)cs1`, the inhibition is 15.3%.
Regarding `CCOCCN(C=O)c1cccc(OC)c1`, the inhibition was -10.1%.
To `N#Cc1ccc(C2N=C(c3ccccc3)NO2)cc1` (stereo unspecified) belongs 53% (active).
Regarding `C=CCC1(C#N)C(=S)NC(C)=C(C(=O)OCC)C1c1ccccc1` (stereo unspecified), the inhibition was -0.11%.
Regarding `CC(OC(=O)C1CC(=O)N(Cc2ccccc2)C1)C(=O)Nc1ccccc1[N+](=O)[O-]` (stereo unspecified), the inhibition is -19.9%.
The same measure for `CCc1cccc(C)c1NC(=O)COC(=O)Cc1ccsc1`: -15.1%.
The same measure for `c1c2c(cc3sc(N4CCCCC4)nc13)OCCO2`: 7.27%; for `C/C(=N\NC(=O)c1ccccc1F)c1ccccn1`: 45%; for `O=c1[nH]c(CCl)nc2cc(-c3ccc(Cl)cc3)sc12`: 94.6% (active).
With `COc1cccc(C(=O)CC(=O)C(=O)Nc2ccc([N+](=O)[O-])cc2C)c1`, the inhibition is 3.79%.
To `Cc1nc(NC(CC(C)C)C(=O)O)c2nc(C)oc2n1` (stereo unspecified) belongs 7.07%; to `COc1ccc(/C=N/Nc2ccccc2C(=O)O)cc1`, 93.1% (active).
To `Cc1cc(C)nc(-n2nc(C)cc2NC(=O)c2ccc(F)cc2F)n1` belongs 6.48%.
The same measure for `CCOc1ccc(NC(=S)N2CCC(NC(=O)c3ccccc3)CC2)cc1`: -17.6%; for `O=c1ccnc(Nc2ccc(Cl)cc2)[nH]1`: -2.45%; for `CCOC(=O)c1cccc(NC(=O)c2ccc(F)cc2F)c1`: 53.3% (active).
For the compound `C[C@@H]1CN([C@@H](C)CO)C(=O)c2cccc(NS(=O)(=O)c3ccc(F)cc3)c2O[C@H]1CN(C)C(=O)NC1CCCCC1`, the inhibition was -9.28%.
To `CC(=O)Oc1ccc2c(=O)oc(-c3ccc([N+](=O)[O-])cc3)nc2c1` belongs 32.4%.
The same measure for `CCOC(=O)C(NC(C)=O)C(=O)Nc1ccc(OC)cc1` (stereo unspecified): 4.26%.
For `O=c1c(-c2cccc(Cl)c2)c[nH]n1-c1ccccc1`, the inhibition was 50.4% (active).
The same measure for `COc1ccc(OC)c(-c2csc(-c3cccs3)n2)c1`: -21.1%; for `CCCCC(CC)CNC(=O)C(=O)C1C(=O)Nc2ccccc21` (stereo unspecified): -18.1%.
For `COc1ccccc1N=C(C)C1=C(O)COC1=O`, the inhibition was -35%.
To `COc1ccc(OCC(=O)Nc2ccc(NC(=O)c3ccco3)c(C)c2)cc1` belongs -34.6%; to `Cc1ccc2sc(NNC(=O)c3ccc4c(c3)OCCO4)nc2c1C`, 12.7%.
Turning to `O=C(Cn1c(=S)nc2ccccn21)N1CCc2ccccc2C1`, the inhibition is -12.6%.
On to `COCCN(CCOC)c1nc(N)c2c(N)nc3c(c2c1C#N)CC(=O)N3Cc1ccc(Cl)cc1`, for which the inhibition is 81.3% (active).
The same measure for `C=C1c2c(Cl)ccc(O)c2C(O)=C2C(=O)[C@]3(O)C(O)=C(C(N)=O)C(=O)[C@@H](N(C)C)[C@@H]3[C@@H](O)C12` (stereo partly specified): 1.61%; for `COc1ccc(C2=NOC3(CC(=O)N(c4ccc(Cl)cc4)C3=O)C2)c(OC)c1` (stereo unspecified): -7.66%.
As to `O=C(CCc1n[nH]c(=O)[nH]c1=O)N/N=C/c1ccc(Br)o1`, the inhibition is -16.6%.
For the compound `CSc1ccccc1NC(=O)c1cc(C2CC2)on1`, the inhibition was 52% (active).
Take `COCCCNC(=O)Cn1c(=O)n(Cc2ccccc2Cl)c(=O)c2cc(OC)c(OC)cc21`: the inhibition was -8.65%.
